The results in this text go back to PubChem BioAssay AID1611 (NINDS Approved Drug Screening Program, 2009).

A short description of the test: inducers of human heat shock response, cell-based, HSE luciferase (AID 1611). The following applies: human cells, HSE-luciferase heat shock reporter; stronger effect = higher value.
Consider `CNCCC=C1c2ccccc2CCc2ccccc21`, for which the fold change stood at 1.45. As for `C[C@](N)(Cc1ccc(O)c(O)c1)C(=O)O`, the figure is 0.74.

Regarding `CN(C)C(=O)C(CCN1CCC(O)(c2ccc(Cl)cc2)CC1)(c1ccccc1)c1ccccc1`, the fold change was found to be 1.52. On to `c1ccc(CN(CC2=NCCN2)c2ccccc2)cc1`, for which the fold change amounted to 1.78.

Consider `CN(C)CC/C=C1\c2ccccc2Sc2ccc(Cl)cc21`, for which the fold change was determined as 1.34. In the case of `NC(N)=NC(N)=Nc1ccccc1` it was 0.95; in that of `CC(C)NCC(O)COc1cccc2ccccc12` (stereo not given), 0.95; in that of `CC(=O)OCC(=O)[C@@]1(O)CCC2C3CCC4=CC(=O)CC[C@]4(C)C3C(=O)C[C@@]21C` (stereo not given in full), 0.62. As for `O=C(OCc1ccccc1)c1ccccc1`, the fold change worked out at 0.75.

With `Cn1c(=O)c2c(ncn2CCO)n(C)c1=O`, the fold change worked out at 0.58. Turning to `CC(=O)N(O)CCCCCNC(=O)CCC(=O)N(O)CCCCCNC(=O)CCC(=O)N(O)CCCCCN`, the fold change was 0.7. For the compound `CCCCCCc1ccc(O)cc1O`, the fold change is 1.27. As for `O=C(O)c1cc(=O)c2ccccc2[nH]1`, the figure is 1.38; as for `Cn1c(=O)c2c(ncn2CC(O)CO)n(C)c1=O` (stereo not given), 1.13. As for `NS(=O)(=O)c1cc2c(cc1Cl)NCNS2(=O)=O`, the figure is 0.97; as for `COc1ccc2cc3[n+](cc2c1OC)CCc1cc2c(cc1-3)OCO2`, 1.07; as for `CN=C(NC#N)NCCSCc1nc[nH]c1C`, 0.5. As for `CC1(C)O[C@@H]2CC3C4C[C@H](F)C5=CC(=O)CC[C@]5(C)C4[C@@H](O)C[C@]3(C)[C@]2(C(=O)CO)O1` (stereo not given in full), the figure is 1.35; as for `CCCCCC(C)N` (stereo not given), 1.8; as for `CC/C(=C(\c1ccccc1)c1ccc(OCCN(C)C)cc1)c1ccccc1`, 0.77.

Regarding `CC(C)[N+]1(C)C2CC[C@@H]1CC(OC(=O)C(CO)c1ccccc1)C2` (stereo not given in full), the fold change stood at 0.91. For the compound `CC1CCc2cc(F)cc3c(=O)c(C(=O)O)cn1c23` (stereo not given), the fold change is 1.07. Turning to `O=C1c2ccccc2C(=O)C1c1ccccc1`, the fold change was 331. Turning to `COc1ccc(CCN2CCC(Nc3nc4ccccc4n3Cc3ccc(F)cc3)CC2)cc1`, the fold change worked out at 1.64. In the case of `COc1ccc(C[C@H](N)C(=O)N[C@@H]2[C@@H](CO)OC(n3cnc4c(N(C)C)ncnc43)[C@@H]2O)cc1` (stereo not given in full) it was 1.26; in that of `CCN1CCN(C(=O)NC(C(=O)NC2C(=O)N3C(C(=O)O)=C(CSc4nnnn4C)CSC23)c2ccc(O)cc2)C(=O)C1=O` (stereo not given), 0.74; in that of `C[n+]1c2cc(N)ccc2cc2ccc(N)cc21`, 1.45. Take `N=c1nc(N2CCCCC2)cc(N)n1O`: the fold change was determined as 0.77. For `CCOc1ccc2c(c1)C(C)=CC(C)(C)N2`, the fold change came out at 1.18.

As to `CCN(CC)CCNC(=O)c1cc(Cl)c(N)cc1OC`, the fold change was found to be 1.24.

Take `Nc1nc2c(ncn2COCCO)c(=O)[nH]1`: the fold change amounted to 1.01. Consider `Nc1ccc(S(=O)(=O)Nc2ccccn2)cc1`, for which the fold change came to 0.76. As for `CC[C@H]1OC(=O)[C@H](C)[C@@H](O[C@H]2C[C@@](C)(OC)[C@@H](O)[C@H](C)O2)[C@H](C)[C@@H](O[C@@H]2O[C@H](C)C[C@H](N(C)C)[C@H]2O)[C@](C)(O)C[C@@H](C)C(=O)[C@H](C)[C@@H](O)[C@]1(C)O`, the figure is 0.93.

With `COC(=O)C(N)CS` (stereo not given), the fold change came to 0.85. In the case of `CC(C)COCC(CN(Cc1ccccc1)c1ccccc1)N1CCCC1` (stereo not given) it was 0.78. As for `CC1(C)S[C@@H]2[C@H](NC(=O)[C@@H](N)c3ccc(O)cc3)C(=O)N2[C@H]1C(=O)O`, the figure is 1.21; as for `Cc1ccccc1N1C(=O)c2cc(S(N)(=O)=O)c(Cl)cc2NC1C` (stereo not given), 0.83. Consider `Cc1c(C(N)=O)cc([N+](=O)[O-])cc1[N+](=O)[O-]`, for which the fold change came out at 1.05. For the compound `COc1ccc(NS(=O)(=O)c2ccc(N)cc2)nn1`, the fold change stood at 1.39. For `O=c1c(O)cc2c(O)oc3c(=O)c(O)cc4c3c2c1CC=4O`, the fold change was found to be 1.46.
